Our source for the activity change, negative = inhibition values is PubChem BioAssay AID624133 (Broad Institute, 2012).

Out of some 1,600 compounds screened, about 1,300 (81%) were called active. The rule behind the calls is not given here. So high a share suggests a set chosen from earlier hits. Only a sample is shown. Entries with a potency or affinity are not part of this list.

The experiment in a line: non-specific 3'UTR reporter inhibition in Clone20-Shn3RL – cell-based, Renilla luciferase, cherry-picked, counter-screen for Shn3 inhibitor project, dose response (AID 624133).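 Note: 0% = neutral control wells and -100% = positive control wells.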 Particulars: Clone20-Shn3RL cells, Renilla luciferase luminescence, 24 h; at 35 µM (top of the series) unless noted. For orientation: The purpose of a counterscreen is to sort out artefacts and off-target activity.
Consider `CCCCN1CC(COCc2ccccc2)Oc2cccc(Oc3ccc(C(C)C)cc3)c2S1(=O)=O` (stereo not drawn), for which the activity change, negative = inhibition amounted to 37.5%.

For `OCCNc1nc(Nc2ccc(Cl)cc2)nc(N2CCCC2)n1`, the activity change, negative = inhibition is -11.7%.

On to `OCCCNc1nccc(-c2cc(Nc3cccc(Cl)c3)ncn2)n1`, for which the activity change, negative = inhibition is -50%.

As to `Cc1cc(O)c(C(C)C)cc1C1(c2cc(C(C)C)c(O)cc2C)OC(=O)c2ccccc21`, the activity change, negative = inhibition amounted to 0%.

In the case of `Cc1ccccc1C(=O)N1CCN(c2ccc(NC(=O)c3ccc4c(c3)OCCO4)cc2)CC1`, the activity change, negative = inhibition is -103%.

With `O=C(NCCc1ccccc1)c1ccc2c(c1)OCCCO2`, the activity change, negative = inhibition came to 22.2%.

As for `Cc1onc(-c2c(Cl)cccc2Cl)c1C(=O)N[C@@H]1C(=O)N2[C@@H]1SC(C)(C)[C@@H]2C(=O)O`, the activity change, negative = inhibition was determined as 25%.

In the case of `CCOC(=O)C1CCN(c2cc3c(cc2NC(=O)c2ccccc2Br)n(C)c(=O)n3C)CC1`, the activity change, negative = inhibition is -4.54%.

Consider `COc1ccc(NC(=O)CCOc2cc(C)ccc2C)cc1S(=O)(=O)N1CCCCC1`, for which the activity change, negative = inhibition was 267%.

For `COc1cc(OC)cc(C(=O)OCC(=O)Nc2ccc(F)cc2F)c1`, the activity change, negative = inhibition was 11.1%.

Take `CCOc1ccc(Br)cc1C1=CC(=O)C[C@H](c2ccc(OC)cc2)C1`: the activity change, negative = inhibition came out at 133%.

Regarding `COc1ccc(-c2cc3nc(C)n(N)c(=O)c3s2)cc1`, the activity change, negative = inhibition stood at 13%.

With `CCSc1nnc(NC(=O)c2nc(S(=O)(=O)Cc3ccc(F)cc3)ncc2Cl)s1`, the activity change, negative = inhibition is -75%.

For `c1ccc(-c2cc(CSc3nc4ccccc4[nH]3)on2)cc1`, the activity change, negative = inhibition was -121%.

In the case of `COc1ccccc1-n1c(SCC(=O)Nc2cc(C)on2)nc2c(c1=O)SCC2`, the activity change, negative = inhibition turned out to be 58.3%.

`CSCCC(NC(=O)c1ccccc1)C(=O)OCC(=O)N(C)CCC#N` (stereo not drawn): the activity change, negative = inhibition came out at 16.7%.

On to `CN(CC(=O)Nc1ccccc1Cl)C(=O)c1cccc(S(=O)(=O)N2CCN(c3ccccc3)CC2)c1`, for which the activity change, negative = inhibition was -11.9%.

Consider `Cc1cc(C(=O)COc2cccnc2[N+](=O)[O-])c(C)n1-c1ccccc1`, for which the activity change, negative = inhibition was -74.4%.

Consider `CNS(=O)(=O)c1cccc(C(=O)OCc2cc(C(C)=O)ccc2OC)c1`, for which the activity change, negative = inhibition came out at 329%.

In the case of `Cc1ccccc1N/C(=N/S(=O)(=O)c1ccccc1)c1ccc(F)cc1`, the activity change, negative = inhibition was determined as 55.6%.

Turning to `COc1ccc(OC)c(NC(=O)c2cc(-c3cc(F)ccc3OCC3CCCO3)n[nH]2)c1` (stereo not drawn), the activity change, negative = inhibition is 26.4%.

For the compound `CCC12CN(S(=O)(=O)c3ccc(C)cc3)CC(CC)(CN(S(=O)(=O)c3ccc(C)cc3)C1)C2=O`, the activity change, negative = inhibition stood at 154%.

For `COc1ccc(C(O)c2nc(-c3cccc(F)c3)cs2)cc1` (stereo not drawn), the activity change, negative = inhibition stood at 45.8%.

`O=C(c1n[nH]c(=O)c2ccccc12)N1CCN(C2c3ccccc3-c3ccccc32)CC1`: the activity change, negative = inhibition was -59.1%.

As to `Cc1ccc(NC(=O)NCCCN2CCOCC2)cc1`, the activity change, negative = inhibition was -95.8%.

Consider `CCOc1ccc(NS(=O)(=O)c2cc(C(=O)NCCN3CCOCC3)ccc2C)cc1`, for which the activity change, negative = inhibition worked out at 360%.

On to `O=C(Cc1ccccc1)NCCS(=O)c1ccc(Cl)cc1` (stereo not drawn), for which the activity change, negative = inhibition is 58.3%.

For `CC(C)(CNC(=O)c1ccc(Cl)c(S(=O)(=O)N2CCc3ccccc3C2)c1)N1CCOCC1`, the activity change, negative = inhibition was -44.4%.

For the compound `CCN(CC)S(=O)(=O)c1ccc(N2CCOCC2)c(NC(=O)c2nn(C(C)C)c(=O)c3ccccc23)c1`, the activity change, negative = inhibition was -4.17%.

Regarding `Cc1ccc(OC(=O)CCC(=O)Oc2ccc(C)cc2C)c(C)c1`, the activity change, negative = inhibition is 70.8%.

`CC(C)C[C@@H](CO)N(Cc1ccccc1)S(=O)(=O)N(Cc1ccccc1)[C@H](CO)CC(C)C`: the activity change, negative = inhibition is -80%.

With `O=C(Nc1ccccc1)Nc1cc(OCC(F)(F)F)cc(OCC(F)(F)F)c1`, the activity change, negative = inhibition turned out to be 0%.

For `O=C(NCCCn1ccnc1)C(=O)NCC1OCCCN1S(=O)(=O)c1ccccc1` (stereo not drawn), the activity change, negative = inhibition is 8.33%.

Consider `Cc1cc(S(=O)(=O)NCc2ccncc2)c(C)cc1Br`, for which the activity change, negative = inhibition worked out at 275%.

Take `Cc1ccc(S(=O)(=O)NCc2ccncc2)cc1C`: the activity change, negative = inhibition was 25%.

Consider `CC(=O)N1CCOc2cc(S(=O)(=O)NCc3ccc(F)cc3)c(C)cc21`, for which the activity change, negative = inhibition is 179%.

As for `COCc1nn2c(N)c(C#N)cnc2c1-c1ccccc1`, the activity change, negative = inhibition amounted to 16.7%.

For the compound `CC(=O)OCC(=O)[C@@]1(O)CC[C@H]2[C@@H]3CCC4=CC(=O)CC[C@]4(C)[C@H]3C(=O)C[C@@]21C`, the activity change, negative = inhibition came out at 12.2%.

With `CC(NNC(=S)N1CCN(c2ccccn2)CC1)c1nccc2ccccc12` (stereo not drawn), the activity change, negative = inhibition is 300%.

Consider `Cc1c(C)c2ccc(OCC(=O)Nc3ccccn3)c(C)c2oc1=O`, for which the activity change, negative = inhibition is 107%.

On to `Cc1ccc(S(=O)(=O)NCCc2cc3ccc(C)cc3[nH]c2=O)cc1`, for which the activity change, negative = inhibition amounted to 33.6%.

`Cc1cc(C(=O)COC(=O)c2ccccc2O)c(C)n1Cc1cccs1`: the activity change, negative = inhibition was -4.54%.

With `CN=C1c2cc3cc(OC)ccc3n2CCN1Cc1ccccc1`, the activity change, negative = inhibition was 64.3%.

Turning to `COc1ccc(OC)c(NC(=O)CN(Cc2ccc(F)cc2)C2CCCCC2)c1`, the activity change, negative = inhibition was -40%.

Turning to `CC(C)(C)c1nc(NCCN2CCOCC2)c2nnn(Cc3ccccc3Cl)c2n1`, the activity change, negative = inhibition was -45.5%.

Consider `CCC(C)[C@H]1CNC(=S)N1CCc1cc(C(F)(F)F)cc(C(F)(F)F)c1` (stereo partly drawn), for which the activity change, negative = inhibition came to 177%.

Consider `CCN(CC)C(=O)C1CCCN(c2ccc([N+](=O)[O-])cc2[N+](=O)[O-])C1` (stereo not drawn), for which the activity change, negative = inhibition came out at 58.3%.

Take `C[C@]12CC[C@H](O)CC1=CCC1C2CC[C@@]2(C)C1CCC21OCCO1` (stereo partly drawn): the activity change, negative = inhibition worked out at 16.7%.

For the compound `Cc1cc(-n2c(C)cc(C(=O)CSc3nncn3C)c2C)no1`, the activity change, negative = inhibition was -18.2%.

On to `CCOc1ccc2nc(SC3CC(=O)N(c4ccc(C)cc4)C3=O)sc2c1` (stereo not drawn), for which the activity change, negative = inhibition came out at 30%.

For `Cc1ccc(CNC(=O)c2ccc3c(=O)c(O)c(-c4ccc(C)cc4)[nH]c3c2)cc1`, the activity change, negative = inhibition is -14.3%.

Take `CCc1c(O)nc(SCC(=O)Nc2ccccc2)n(-c2ccccc2)c1=O`: the activity change, negative = inhibition came to 80%.

Take `CN(C(=O)CSc1nc(-c2cccs2)nc2ccccc12)C1CCS(=O)(=O)C1` (stereo not drawn): the activity change, negative = inhibition is -119%.

Turning to `CCN(CC)Cc1c(O)ccc2c1O/C(=C\C=C\c1ccccc1)C2=O`, the activity change, negative = inhibition is 60%.

Regarding `O=C(NCCc1ccccc1)c1ccc2c(c1)OCCO2`, the activity change, negative = inhibition was -2.38%.

`COc1ccc2c(c1OC)C(=O)N1c3ccccc3C(=O)N(c3ccccc3F)C21` (stereo not drawn): the activity change, negative = inhibition turned out to be 87.5%.

Consider `CSc1nnc(-c2ccco2)n1-c1ccccc1`, for which the activity change, negative = inhibition came to 31.8%.

For the compound `CC(C)N1CCN(c2ccc(OCC3COC(Cn4cncn4)(c4ccc(Cl)cc4Cl)O3)cc2)CC1` (stereo not drawn), the activity change, negative = inhibition amounted to 0%.

For the compound `COc1c(CC=C(C)C)cc(C2CC(=O)c3c(O)cc(O)cc3O2)cc1CC=C(C)C` (stereo not drawn), the activity change, negative = inhibition turned out to be 50%.

With `Nc1nc(N)c2cc(S(=O)(=O)c3ccc4ccccc4c3)ccc2n1`, the activity change, negative = inhibition was 16.7%.

For the compound `C[C@@H]1CN([C@H](C)CO)C(=O)CCCn2nncc2CO[C@H]1CN(C)S(=O)(=O)c1ccc2c(c1)OCCCO2`, the activity change, negative = inhibition was -47.9%.

In the case of `O=C(NCCNC(=O)Oc1cccc2ccccc12)Oc1cccc2ccccc12`, the activity change, negative = inhibition is 41.7%.

On to `COc1cc(OC)c(OC)cc1CCC(C)NCCC(c1ccccc1)c1ccccc1` (stereo not drawn), for which the activity change, negative = inhibition is -33.3%.
